The supplement of paper PMC11732987, “Enantioselective OTUD7B fragment discovery through chemoproteomics screening and high-throughput optimisation” (Communications Chemistry, 2025)

Key:
Test in all cases: log2 ratio of Biotin-Ahx-Ub-VS probe labelling (fragment/DMSO); higher = less target engagement (more negative = stronger competition), active = hit call of the paper (q ≤ 0.05, log2 ratio ≤ -1)
Details in all cases: compound concentration: 200 uM; treatment time: 3 h
USP34 = USP34 (UniProt Q70CQ2)
USP34, sequence (Q70CQ2 whole entry, the tested form may be a part): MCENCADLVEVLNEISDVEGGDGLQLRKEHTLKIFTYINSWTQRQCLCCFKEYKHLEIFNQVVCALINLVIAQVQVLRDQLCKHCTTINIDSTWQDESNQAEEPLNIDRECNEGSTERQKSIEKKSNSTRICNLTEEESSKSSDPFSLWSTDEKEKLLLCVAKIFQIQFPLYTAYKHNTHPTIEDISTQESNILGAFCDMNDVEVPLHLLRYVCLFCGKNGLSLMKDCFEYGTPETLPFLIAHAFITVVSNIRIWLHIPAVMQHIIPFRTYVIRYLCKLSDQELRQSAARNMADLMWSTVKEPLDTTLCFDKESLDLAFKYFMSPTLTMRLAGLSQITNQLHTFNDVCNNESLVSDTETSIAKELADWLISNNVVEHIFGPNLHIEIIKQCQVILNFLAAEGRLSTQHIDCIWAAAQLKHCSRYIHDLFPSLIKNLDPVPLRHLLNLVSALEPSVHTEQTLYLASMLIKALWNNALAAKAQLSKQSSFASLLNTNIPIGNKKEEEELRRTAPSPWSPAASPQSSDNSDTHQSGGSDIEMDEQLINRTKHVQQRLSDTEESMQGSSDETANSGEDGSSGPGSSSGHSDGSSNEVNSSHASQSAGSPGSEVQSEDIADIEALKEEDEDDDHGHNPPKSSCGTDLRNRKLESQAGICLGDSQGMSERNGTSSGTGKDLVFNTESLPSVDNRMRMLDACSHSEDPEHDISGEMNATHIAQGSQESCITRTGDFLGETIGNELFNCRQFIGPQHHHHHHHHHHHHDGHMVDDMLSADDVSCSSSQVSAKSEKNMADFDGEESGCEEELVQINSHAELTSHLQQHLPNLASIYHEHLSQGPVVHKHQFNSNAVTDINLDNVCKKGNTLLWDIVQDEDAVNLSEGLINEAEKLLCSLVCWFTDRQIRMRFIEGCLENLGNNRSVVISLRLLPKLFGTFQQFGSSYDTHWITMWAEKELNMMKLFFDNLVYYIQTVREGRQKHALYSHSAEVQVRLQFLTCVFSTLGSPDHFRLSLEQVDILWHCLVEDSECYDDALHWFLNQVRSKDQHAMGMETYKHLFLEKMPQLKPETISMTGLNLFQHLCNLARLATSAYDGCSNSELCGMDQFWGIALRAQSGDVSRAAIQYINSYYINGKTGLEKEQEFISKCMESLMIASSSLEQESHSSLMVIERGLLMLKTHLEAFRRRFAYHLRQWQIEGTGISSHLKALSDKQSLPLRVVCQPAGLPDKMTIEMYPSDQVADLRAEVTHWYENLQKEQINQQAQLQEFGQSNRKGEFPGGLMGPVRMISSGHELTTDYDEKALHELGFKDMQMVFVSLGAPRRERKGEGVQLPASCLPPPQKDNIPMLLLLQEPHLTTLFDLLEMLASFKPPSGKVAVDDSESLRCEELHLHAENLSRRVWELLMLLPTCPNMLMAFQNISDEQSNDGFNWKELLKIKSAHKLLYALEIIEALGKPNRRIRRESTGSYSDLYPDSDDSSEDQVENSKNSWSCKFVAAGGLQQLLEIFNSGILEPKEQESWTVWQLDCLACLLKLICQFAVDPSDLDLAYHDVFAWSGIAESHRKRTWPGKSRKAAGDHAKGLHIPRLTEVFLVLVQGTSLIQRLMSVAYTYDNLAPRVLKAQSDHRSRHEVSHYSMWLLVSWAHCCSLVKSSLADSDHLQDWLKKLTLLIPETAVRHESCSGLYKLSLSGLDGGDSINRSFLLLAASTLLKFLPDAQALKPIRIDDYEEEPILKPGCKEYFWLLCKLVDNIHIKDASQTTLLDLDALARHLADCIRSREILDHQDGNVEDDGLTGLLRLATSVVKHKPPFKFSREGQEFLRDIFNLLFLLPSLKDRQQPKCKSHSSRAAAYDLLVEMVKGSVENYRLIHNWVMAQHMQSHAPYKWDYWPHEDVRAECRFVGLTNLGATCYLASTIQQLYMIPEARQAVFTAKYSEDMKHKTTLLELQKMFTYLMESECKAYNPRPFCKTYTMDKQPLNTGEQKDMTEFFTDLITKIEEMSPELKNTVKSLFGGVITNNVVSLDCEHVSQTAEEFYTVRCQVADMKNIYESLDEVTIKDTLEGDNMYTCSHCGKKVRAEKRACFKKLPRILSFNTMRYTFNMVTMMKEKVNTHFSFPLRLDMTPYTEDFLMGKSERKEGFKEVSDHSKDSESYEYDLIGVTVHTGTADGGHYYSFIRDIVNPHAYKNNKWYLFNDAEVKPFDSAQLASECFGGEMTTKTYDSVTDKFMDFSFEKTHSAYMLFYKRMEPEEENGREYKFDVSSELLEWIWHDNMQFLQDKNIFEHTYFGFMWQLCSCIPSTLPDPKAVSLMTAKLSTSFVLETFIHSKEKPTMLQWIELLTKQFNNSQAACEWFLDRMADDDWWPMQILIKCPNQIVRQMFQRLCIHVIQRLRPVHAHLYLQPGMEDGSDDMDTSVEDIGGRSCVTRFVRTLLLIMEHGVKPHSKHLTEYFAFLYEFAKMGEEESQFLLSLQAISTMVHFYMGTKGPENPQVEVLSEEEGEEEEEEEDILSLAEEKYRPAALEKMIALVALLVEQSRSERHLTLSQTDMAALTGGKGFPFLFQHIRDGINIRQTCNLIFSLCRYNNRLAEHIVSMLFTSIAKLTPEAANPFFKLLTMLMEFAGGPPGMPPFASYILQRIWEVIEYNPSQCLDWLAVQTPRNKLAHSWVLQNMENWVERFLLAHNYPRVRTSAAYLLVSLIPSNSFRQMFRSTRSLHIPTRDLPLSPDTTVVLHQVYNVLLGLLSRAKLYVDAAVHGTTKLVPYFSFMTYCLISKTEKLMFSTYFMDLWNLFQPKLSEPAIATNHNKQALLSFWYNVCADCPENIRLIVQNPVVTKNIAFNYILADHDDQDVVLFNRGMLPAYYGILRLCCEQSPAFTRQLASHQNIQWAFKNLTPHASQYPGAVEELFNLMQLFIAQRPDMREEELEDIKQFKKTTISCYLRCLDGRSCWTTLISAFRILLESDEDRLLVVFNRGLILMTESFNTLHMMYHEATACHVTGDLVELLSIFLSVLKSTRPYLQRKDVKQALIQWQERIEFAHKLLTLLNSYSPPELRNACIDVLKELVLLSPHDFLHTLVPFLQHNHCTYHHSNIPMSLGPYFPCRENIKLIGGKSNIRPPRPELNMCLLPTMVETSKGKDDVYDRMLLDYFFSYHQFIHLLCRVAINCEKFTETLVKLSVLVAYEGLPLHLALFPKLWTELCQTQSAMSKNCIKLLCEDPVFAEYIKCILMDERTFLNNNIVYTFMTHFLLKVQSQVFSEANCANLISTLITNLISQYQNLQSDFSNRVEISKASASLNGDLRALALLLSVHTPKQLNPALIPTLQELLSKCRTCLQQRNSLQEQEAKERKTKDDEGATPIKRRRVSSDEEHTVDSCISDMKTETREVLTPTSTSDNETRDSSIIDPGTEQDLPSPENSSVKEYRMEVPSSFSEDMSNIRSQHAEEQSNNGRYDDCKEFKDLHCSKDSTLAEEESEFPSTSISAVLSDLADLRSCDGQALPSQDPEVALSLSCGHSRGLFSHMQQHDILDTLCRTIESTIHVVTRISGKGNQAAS
In short: (§1)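 Each value is an average log2 ratio of fragment to vehicle, tested by unpaired t-test. The underlying Spectronaut label-free quantities were global-median-normalised, and only proteins with ≥2 unique peptides were included. Triplicate HEK293T lysate samples (495 µg) were exposed to fragment at 200 µM or vehicle for 3 h, then to Biotin-Ahx-Ub-VS at 0.5 µM final for 1 h, before NeutrAvidin enrichment of labelled DUBs, LysC and trypsin digestion, and diaPASEF LC-MS/MS.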

USP36 = target: T1, USP36 (UniProt Q9P275)
T1 sequence (whole entry): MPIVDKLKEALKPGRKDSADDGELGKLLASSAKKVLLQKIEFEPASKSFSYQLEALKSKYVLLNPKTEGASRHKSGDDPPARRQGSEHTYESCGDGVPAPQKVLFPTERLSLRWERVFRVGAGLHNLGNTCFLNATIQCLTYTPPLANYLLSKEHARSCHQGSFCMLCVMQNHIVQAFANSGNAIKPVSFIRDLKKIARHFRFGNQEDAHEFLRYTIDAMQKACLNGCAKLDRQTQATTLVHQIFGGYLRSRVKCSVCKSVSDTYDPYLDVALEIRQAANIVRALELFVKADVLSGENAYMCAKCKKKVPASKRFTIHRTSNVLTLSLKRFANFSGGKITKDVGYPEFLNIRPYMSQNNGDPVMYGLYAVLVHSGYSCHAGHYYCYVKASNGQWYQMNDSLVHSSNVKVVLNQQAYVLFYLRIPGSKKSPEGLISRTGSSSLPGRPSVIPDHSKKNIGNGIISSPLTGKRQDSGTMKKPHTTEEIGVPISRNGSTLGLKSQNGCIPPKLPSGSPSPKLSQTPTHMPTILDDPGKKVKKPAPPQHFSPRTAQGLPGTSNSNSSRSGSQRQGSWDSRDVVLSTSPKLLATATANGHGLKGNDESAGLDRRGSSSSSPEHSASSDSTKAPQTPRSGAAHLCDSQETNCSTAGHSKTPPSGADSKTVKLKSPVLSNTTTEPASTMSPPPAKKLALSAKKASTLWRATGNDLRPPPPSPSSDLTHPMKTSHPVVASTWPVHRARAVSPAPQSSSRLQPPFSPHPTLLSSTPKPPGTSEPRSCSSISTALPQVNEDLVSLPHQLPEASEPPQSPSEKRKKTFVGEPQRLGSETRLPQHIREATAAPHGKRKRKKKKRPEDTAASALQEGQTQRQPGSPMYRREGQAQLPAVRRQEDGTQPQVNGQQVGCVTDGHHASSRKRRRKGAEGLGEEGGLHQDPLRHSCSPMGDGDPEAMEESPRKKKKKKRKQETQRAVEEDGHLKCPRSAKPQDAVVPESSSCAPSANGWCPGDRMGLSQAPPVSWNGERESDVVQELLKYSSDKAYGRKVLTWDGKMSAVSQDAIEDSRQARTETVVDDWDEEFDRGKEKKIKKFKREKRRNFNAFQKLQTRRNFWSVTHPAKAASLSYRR
In short: as §1

USP38 = target: T2, USP38 (UniProt Q8NB14)
T2 sequence (whole entry): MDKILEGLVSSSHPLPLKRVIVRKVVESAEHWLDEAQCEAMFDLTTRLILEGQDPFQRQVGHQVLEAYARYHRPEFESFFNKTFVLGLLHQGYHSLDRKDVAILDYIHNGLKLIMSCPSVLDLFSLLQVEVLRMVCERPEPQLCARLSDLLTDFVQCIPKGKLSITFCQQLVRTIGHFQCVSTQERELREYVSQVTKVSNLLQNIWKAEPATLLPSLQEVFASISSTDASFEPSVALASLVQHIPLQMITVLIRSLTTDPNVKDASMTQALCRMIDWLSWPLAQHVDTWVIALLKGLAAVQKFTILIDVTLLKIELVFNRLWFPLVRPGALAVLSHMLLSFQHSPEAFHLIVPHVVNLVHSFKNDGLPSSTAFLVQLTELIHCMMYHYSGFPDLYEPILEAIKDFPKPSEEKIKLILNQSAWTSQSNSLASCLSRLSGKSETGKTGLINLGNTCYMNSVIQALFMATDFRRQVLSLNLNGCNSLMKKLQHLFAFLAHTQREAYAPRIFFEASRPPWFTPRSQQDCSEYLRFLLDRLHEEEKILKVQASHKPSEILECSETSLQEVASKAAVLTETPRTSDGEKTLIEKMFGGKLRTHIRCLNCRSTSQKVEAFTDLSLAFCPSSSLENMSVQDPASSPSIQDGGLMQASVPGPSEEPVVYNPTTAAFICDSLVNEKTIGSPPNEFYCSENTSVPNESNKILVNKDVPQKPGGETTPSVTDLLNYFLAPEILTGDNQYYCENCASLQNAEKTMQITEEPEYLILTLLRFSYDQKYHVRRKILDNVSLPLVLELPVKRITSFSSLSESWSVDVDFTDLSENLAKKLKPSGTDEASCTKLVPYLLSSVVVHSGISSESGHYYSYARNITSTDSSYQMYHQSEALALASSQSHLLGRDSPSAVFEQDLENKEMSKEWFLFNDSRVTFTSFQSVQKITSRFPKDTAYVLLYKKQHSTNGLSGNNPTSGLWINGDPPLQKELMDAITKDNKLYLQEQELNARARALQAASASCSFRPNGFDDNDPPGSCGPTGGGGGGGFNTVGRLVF
In short: as §1

USP39 = target: T3, USP39 (UniProt Q53GS9)
T3 sequence (whole entry): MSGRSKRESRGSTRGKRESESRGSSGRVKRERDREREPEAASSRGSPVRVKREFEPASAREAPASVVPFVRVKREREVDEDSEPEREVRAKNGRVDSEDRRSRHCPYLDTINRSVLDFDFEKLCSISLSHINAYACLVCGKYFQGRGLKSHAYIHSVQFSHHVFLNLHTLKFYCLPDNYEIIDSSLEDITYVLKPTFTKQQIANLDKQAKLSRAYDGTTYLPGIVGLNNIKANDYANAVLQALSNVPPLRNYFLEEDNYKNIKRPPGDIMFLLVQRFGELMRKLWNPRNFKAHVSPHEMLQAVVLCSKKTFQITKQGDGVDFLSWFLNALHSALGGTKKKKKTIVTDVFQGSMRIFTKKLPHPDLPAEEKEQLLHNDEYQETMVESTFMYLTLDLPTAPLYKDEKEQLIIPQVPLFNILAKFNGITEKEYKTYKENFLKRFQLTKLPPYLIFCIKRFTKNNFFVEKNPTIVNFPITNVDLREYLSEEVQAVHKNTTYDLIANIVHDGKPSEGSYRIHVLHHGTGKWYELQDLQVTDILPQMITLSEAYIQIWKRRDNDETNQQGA
In short: as §1

USP4 = target: T4, USP4 (UniProt Q13107)
T4 sequence (whole entry): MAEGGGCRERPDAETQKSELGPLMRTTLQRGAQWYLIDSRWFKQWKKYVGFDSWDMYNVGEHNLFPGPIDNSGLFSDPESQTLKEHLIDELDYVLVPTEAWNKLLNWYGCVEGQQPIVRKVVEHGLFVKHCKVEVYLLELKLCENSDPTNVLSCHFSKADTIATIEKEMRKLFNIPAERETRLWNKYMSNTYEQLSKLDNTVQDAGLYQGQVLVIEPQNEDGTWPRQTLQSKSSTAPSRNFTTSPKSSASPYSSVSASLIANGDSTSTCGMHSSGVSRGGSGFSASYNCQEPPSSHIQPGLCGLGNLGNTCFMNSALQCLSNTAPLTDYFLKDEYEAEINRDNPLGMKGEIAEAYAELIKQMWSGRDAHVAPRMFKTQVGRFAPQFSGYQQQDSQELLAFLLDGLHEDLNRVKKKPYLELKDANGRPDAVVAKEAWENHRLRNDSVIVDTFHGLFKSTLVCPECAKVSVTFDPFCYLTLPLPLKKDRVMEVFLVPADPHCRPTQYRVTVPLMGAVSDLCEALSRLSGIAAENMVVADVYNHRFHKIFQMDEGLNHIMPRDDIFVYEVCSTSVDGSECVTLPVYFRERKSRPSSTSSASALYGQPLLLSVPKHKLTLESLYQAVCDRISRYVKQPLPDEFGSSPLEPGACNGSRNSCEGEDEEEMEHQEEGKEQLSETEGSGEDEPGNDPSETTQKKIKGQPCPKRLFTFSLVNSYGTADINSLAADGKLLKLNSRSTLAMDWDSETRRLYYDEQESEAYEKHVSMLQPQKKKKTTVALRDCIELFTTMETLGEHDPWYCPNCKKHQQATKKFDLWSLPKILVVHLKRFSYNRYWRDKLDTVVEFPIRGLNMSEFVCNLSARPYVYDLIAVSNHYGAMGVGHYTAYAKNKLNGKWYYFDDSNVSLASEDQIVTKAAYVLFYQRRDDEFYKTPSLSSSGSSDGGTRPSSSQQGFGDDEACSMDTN
In short: as §1

Measured: log2 ratio of Biotin-Ahx-Ub-VS probe labelling

NS(=O)(=O)c1ccc(Cl)c(NC(=O)CCl)c1
inactive: USP34 -0.381 | USP36 -0.132 | USP38 0.0479 | USP39 0.175 | USP4 -0.198
